HTT ATP protect: cytoprotection in Huntington HTT-Q103 PC12 cell model | PC12 HTT-Q103 induced, cytoprotection, ATP luminescence, 40 h | Potency, µM (top dose mostly 56.4 µM), for inactives: cytoprotection (ATP increase), usual class: activators | 230,000 compounds, 0.14% hits | AID 1471; note: potency is the fitted concentration of half-maximal effect; % of control where 0% means no effect; nearly all actives have a fitted effect of over 45% in size
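Stable PC12 Q103-GFP cells in serum-supplemented, phenol red-free DMEM; induction by tebufenozide at 100 nM final; compound dose series; cell viability quantified luminescently from ATP.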
HPGD inh: HPGD (human) dehydrogenase inhibition; P15428; purified HPGD, NADH fluorescence kinetic, PGE2 substrate; Potency, µM, without a hit: at the highest dose activity change, negative = inhibition, hits mostly inhibitors; 150,000 compounds, 4.3% hits; AID 894; active = well fitted inhibition curve with a large enough effect, not every such curve was filed as active; inconclusive = small, poorly fitted or top-dose-only effect, or another doubt; inactive = no such curve, though single readings can be large or run the other way; note: potency is the fitted concentration of half-maximal effect; % is set by controls: 0 for no effect and ±100 for the full control effect
Target sequence (P15428 whole entry, looked up): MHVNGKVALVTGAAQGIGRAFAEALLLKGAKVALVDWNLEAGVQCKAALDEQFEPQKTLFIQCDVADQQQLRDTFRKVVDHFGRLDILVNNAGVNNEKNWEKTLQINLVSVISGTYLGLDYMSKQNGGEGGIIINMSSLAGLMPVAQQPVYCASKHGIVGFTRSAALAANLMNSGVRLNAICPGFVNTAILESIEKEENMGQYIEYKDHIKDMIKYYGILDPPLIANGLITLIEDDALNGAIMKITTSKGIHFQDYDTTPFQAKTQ
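NADH formation kinetics: reaction with 30 uM PGE2 and 1 mM NAD+ (final), 20 nM enzyme, Tris-HCl pH 8 with Tween 20, after 15 min compound preincubation at room temperature. Fluorescence change, last versus first of five reads.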
RGS12 GoLoco inh: RGS12 GoLoco-Gai1 interaction inhibition. 230,000 compounds, 0.44% hits. P63096. Gai1:RGS12 GoLoco peptide FP, rhodamine, 10 min. Potency, µM (highest dose often 61.6 µM), for inactives: top-dose activity, negative = inhibition, usual class: inhibitors; active = well fitted inhibition curve with a large enough effect, not every such curve was filed as active; inactive = no such curve, though single readings can be large or run the other way; note: potency is the fitted concentration of half-maximal effect; % is set by controls: 0 for no effect and ±100 for the full control effect; nearly all actives have a fitted effect of over 30% in size
Target sequence (P63096 whole entry, looked up): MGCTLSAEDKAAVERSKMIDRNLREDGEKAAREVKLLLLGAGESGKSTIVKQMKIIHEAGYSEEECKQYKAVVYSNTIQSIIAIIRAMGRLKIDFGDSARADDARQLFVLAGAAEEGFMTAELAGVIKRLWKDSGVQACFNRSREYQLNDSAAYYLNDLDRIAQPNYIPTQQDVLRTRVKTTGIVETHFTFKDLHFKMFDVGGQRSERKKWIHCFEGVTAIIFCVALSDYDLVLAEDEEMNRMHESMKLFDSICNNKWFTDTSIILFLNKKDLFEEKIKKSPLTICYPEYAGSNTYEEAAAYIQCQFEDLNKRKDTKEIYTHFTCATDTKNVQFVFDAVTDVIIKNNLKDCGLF
ALDH1A1 inh: ALDH1A1 (human) enzyme inhibition. P00352. Potency, µM (highest dose often 75.3 µM), without a hit: at the top dose activity, negative = inhibition, most hits filed as inhibitors. Purified ALDH1A1, NADH fluorescence, propionaldehyde substrate. AID 1030. 220,000 compounds, 7.3% hits; active = well fitted inhibition curve with a large enough effect, not every such curve was filed as active; inconclusive = small, poorly fitted or top-dose-only effect, or another doubt; inactive = no such curve, though single readings can be large or run the other way;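 note: potency is the fitted concentration of half-maximal effect; plate controls were no enzyme wells and a reference inhibitor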
HttQ103 aggreg: inhibitors of mutant huntingtin aggregate formation in PC12 cells; PC12 HttQ103-GFP aggregates, Acumen cytometry, 40 h; Potency, µM (highest dose often 46.1 µM), for inactives: top-dose activity change, negative = inhibition, hits mostly inhibitors; 220,000 compounds, 1.1% hits; AID 1688; note: potency is the fitted concentration of half-maximal effect; % is set by controls: 0 for no effect and ±100 for the full control effect; nearly all actives have a fitted effect of over 60% in size
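PC12 cells stably carrying ecdysone-inducible HTT exon 1 Q103–GFP were induced with tebufenozide (100 nM final) and treated with library compounds in titration. GFP aggregates in lysates were counted by laser scanning cytometry.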
PNC inhibitor: perinucleolar compartment assembly inhibition | PC3M PTB-GFP, PNC prevalence imaging, 16 h; hits give low values | activity change (PNC), negative = inhibition, % at 10 µM | 140,000 compounds, 3.1% hits | AID 2417;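 active = readout at or below -70, meaning at least 70% loss of cells showing the perinucleolar compartment, a nuclear body marking cancer cells; inconclusive = readout between -30 and a set limit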;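 note: plate controls were DMSO wells for no effect and camptothecin positive control wells for full effect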
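Read-out is percentage of cells bearing a perinucleolar compartment, from automated 20x imaging of fixed, Hoechst-stained PC3M PTB-GFP cells. Cells were seeded 4 h, then exposed 16 h to compound (23 nl of library stock) in duplicate plates.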
The depositor's hits bear a star; u = inconclusive; x = no result shown; [ ] = remark or other dose. In the library only some 11% were active in any assay of this set; here they are far more common. Unless noted, calls come from the whole dose curve; as a rule, active = well fitted curve in the direction sought with a large enough effect; inconclusive = small, poorly fitted or top-dose-only effect, or another doubt; inactive = no such curve, though single readings can be large; an effect the other way counts as inactive or inconclusive.

SMILES	HTT ATP protect	HPGD inh	RGS12 GoLoco inh	ALDH1A1 inh	HttQ103 aggreg	PNC inhibitor
COC(=O)NC1(C(F)(F)F)C(=O)NC(C)=C1C(=O)OC (stereo not drawn)	7%	3%	7%	13%	19%	-107*
Cc1ccc(N(C(=O)c2csnn2)C(C(=O)NC(C)(C)C)c2ccncc2)cc1 (stereo not drawn)	4%	-2%	-17%	0%	12%	20
Cc1ccc(C2CC(=O)N3CN(c4ccc(Br)cc4)CSC3=C2C#N)o1 (stereo not drawn)	-77%[0.074 µM]	u	173%	u	13%	-19
CCc1ccc(N(C(=O)c2csnn2)C(C(=O)NC(C)(C)C)c2cccnc2)cc1 (stereo not drawn)	37%[10 µM]	x	-16%	13µM*	16%[9.22 µM]	x
O=C(Nc1ccccc1)N1CCCC2(CCN(C(=O)c3ccco3)CC2)C1	3%	1%	2%	20µM*	x	x
CCC1=NN2C(=N)/C(=C\c3ccc(SCc4ccco4)o3)C(=O)N=C2S1	-7%	-23%	182%	-11%	8%	-23
CCC(=O)O[C@@]1(C(=O)CCl)[C@@H](C)C[C@@H]2[C@H]3CCC4=CC(=O)C=C[C@@]4(C)[C@]3(F)[C@@H](O)C[C@@]21C	5%[40.3 µM]	-2%	1%[21.6 µM]	11%[20.9 µM]	x	x
CCN1CCN(Cc2ccc(NC(=O)c3ccc(C)c(NC(=O)c4nccnc4N)c3)cc2C(F)(F)F)CC1	4%[10 µM]	x	15%	x	2.8µM*	x
O=C(NCC1CCCO1)C(c1ccncc1)N(Cc1cccs1)C(=O)CN1C(=O)c2ccccc2S1(=O)=O (stereo not drawn)	-39%[10 µM]	x	21%	u	8%[9.22 µM]	x
CCOC(=O)C(=O)/C(=C\N(C)C)c1onc(-c2ccccc2)c1C(=O)OC	0%[10 µM]	-12%	-2%	u	-7%	22
O/C(=C\c1ccc2ccccc2n1)c1ccc(O)cc1O	-37%[10 µM]	x	16%	u	-12%	x
COc1ccccc1NC(=O)CNC(=O)c1ccccc1	1%	-18%	2%	3%	10%	18
O=C(Nc1ccccc1)Nc1ccccc1-n1ccnc1	-20%[1.9 µM]	x	-2%	3%	12%[9.22 µM]	x
Oc1ccc(-c2csc(-c3ccccc3)n2)cc1O	-56%	28µM*	-6%	u	-6%	u
O=C(Oc1coc(CSc2ncccn2)cc1=O)c1cccs1	-16%	x	3%	7%	-1%	x
CCN1CCCC1Cn1c(-c2ccccc2)nc2c(NCc3ccccc3)nc(C)nc21 (stereo not drawn)	-19%	u	1%	u	x	x
CN1C(C(=O)Nc2ccccn2)C(=O)c2sc(Cl)cc2S1(=O)=O (stereo not drawn)	u	x	11%	x	14%	x
C=CCn1c(O)c(N=NC(=S)Nc2ccccc2F)c2ccccc21	-28%	x	13%	28µM*	u	x
CN(N=O)C(=O)N[C@H]1C(O)C(O)C(CO)O[C@@H]1O (stereo partly drawn)	-40%	0%	20µM*	-4%	x	x
O=C(Nc1cccc(Cl)c1)Nc1nnc(-c2ccncc2)s1	41%[10 µM]	u	-5%	4%	13µM*	0
Cc1oc(-c2ccccc2)cc1C(=O)Nc1ccccc1	-3%	-11%	1%	6%	-5%	u
Cc1ccc(C(=O)NC(=S)Nc2ccccc2C(F)(F)F)c(C)c1	16%[10 µM]	-15%	1%	13µM*	3%	32
CC1CCN(S(=O)(=O)c2ccc(NC(=O)Cn3nnc(-c4ccccc4)n3)cc2)CC1	1%[10 µM]	-3%	4%	4%	2%	-100*
N#Cc1cccc(NC(=O)N2CC[C@@]3(CCCN(C(=O)c4ccco4)C3)C2)c1	2%	-1%	4%	u	x	x
COCCNC(=O)c1ccc2ccccc2n1	3%	22µM*	2%	u	2%	u
SMILES	HTT ATP protect	HPGD inh	RGS12 GoLoco inh	ALDH1A1 inh	HttQ103 aggreg	PNC inhibitor
CC(=O)OC[C@H]1O[C@@H](O/N=C\[C@@H](C)[C@H](OCc2ccccc2)C(C)C)[C@H](OC(C)=O)[C@@H](OC(C)=O)[C@H]1OC(C)=O	5%[10 µM]	x	x	-12%[13.5 µM]	x	x
Cc1ccc(C)c(-n2c(C)cc(/C=N/NC(=O)c3c(C)nc4cc(C)ccn34)c2C)c1	7%[10 µM]	u	17%	13µM*	-9%	-28
CCCCN(C(=O)/C=C/c1ccco1)c1c(N)n(Cc2ccccc2)c(=O)[nH]c1=O	19%	x	5%	6%	4%	x
O=C(COC(=O)C1CC2C=CC1C2)NCCc1ccccc1 (stereo not drawn)	-10%	x	10%	u	-6%	x
Cc1c(C(=O)NNC(=S)Nc2cccc(Cl)c2)nnn1-c1ccccc1	x	-29%	8%	11µM*	u	10
CCc1cc(C(=O)NNC(=S)Nc2ccccc2C)cs1	-22%[10 µM]	-17%	5%	25µM*	-7%	u
CCN(CC)c1ccc(NC(=O)c2ccccc2F)cc1	-88%[0.074 µM]	-17%	-18%	-15%	-9%	u
COc1ccc(NC(=O)CSc2nnc(C3CC3)n2N)cc1	-8%	-11%	6%	-15%	-4%	38
Cc1ccc(-n2ncc3c(NCc4ccco4)ncnc32)c(C)c1	13%[10 µM]	3.5µM*	-1%	-2%	-17%	u
CN(C)c1ccc(-c2nc(N(C)Cc3ccco3)c3ccccc3n2)cc1	-56%	u	14%	u	x	x
Cc1cc(C)n2cc(CSc3nc4ccccc4s3)nc2n1	4%[10 µM]	u	10%	u	7%	-6
CC(O)CNC(=O)C1CCN(Cc2ccc(OCc3ccccc3)cc2)CC1 (stereo not drawn)	-3%[4.97 µM]	-4%	2%	20µM*	14%	-26
COc1ccc(NC(=O)/C(Cl)=C(/Cl)S(=O)Cc2ccccc2)cn1 (stereo not drawn)	-91%	u	-5%	13µM*	5µM*	u
O=C(C1CCCO1)N1CCN(C(=S)Nc2ccc(F)c(Cl)c2)CC1 (stereo not drawn)	10%	x	50%	-12%	15%	x
CNC(=S)N1CCN(c2ccc(Cl)c(Cl)c2)CC1	13%[10 µM]	x	0%	3%	u	x
O=C(Nc1ccc2nc(-c3ccc(Br)o3)[nH]c2c1)c1ccco1	-118%[0.074 µM]	-20%	14%	-9%	18%	-22
Cc1cc(Nc2ccccc2)n(CCOC(=O)COc2ccccc2)n1	1%[10 µM]	-21%	-1%	u	16%	-19
CCCCOC(=O)C1=C(C)NC2(O)c3ccccc3C(=O)C12O (stereo not drawn)	19%	-9%	1%	8.9µM*	-9%	8
O=C(CC(c1ccccc1)c1cc(Br)ccc1O)N1CCCCC1 (stereo not drawn)	1%[10 µM]	x	-3%	x	8%[9.22 µM]	x
Nc1nn(-c2ccccc2)c(N)c1N=Nc1ccccc1F	-18%[10 µM]	13µM*	-7%	-6%	25%	u
C=C(C)C(O)/C=C/c1ccc(C(F)(F)F)cc1 (stereo not drawn)	u	-1%	0%	-5%	x	x
CC(=O)c1cccc(NC(=O)c2cnn3ccccc23)c1	-46%	-30%	10%	-18%	-15%	3
